# From PubChem
# FUS yeast rescue – qHTS for Suppressors of FUS Proteinopathy: Primary screen using FUS-linked yeast assay | Potency, µM (titrated, usually from 76.6 µM), hits mostly activators | S. cerevisiae FUS-expressing, growth rescue, OD600, 24 h | 390,000 compounds, 0.24% hits;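 note: plate controls were DMSO vehicle for no effect and reference control for full effect; nearly all actives have a fitted effect of over 55% in size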
#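 Galactose (2%) drives FUS expression in yeast precultured in raffinose; seeding density OD 0.005. Test compounds incubated 24hr at 30C and 99% humidity before absorbance at 600 nm was measured.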
# aSyn rescue – qHTS of alpha-syn Inhibitors | Yeast expressing alpha-synuclein, growth rescue, BacTiter-Glo, 24 h | Potency, µM (series often up to 46.1 µM), without a hit: top-dose growth rescue (activation), usual class: activators | 370,000 compounds, 0.14% hits | AID 652106, 2013; note: % of control where 0% means no effect; nearly all actives have a fitted effect of over 65% in size
#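 Rescue of yeast growth: cells expressing toxic alpha-synuclein, induced in galactose at OD600 0.02, incubated with compound 24 h at 30 C. ATP luminescence quantified growth; inhibitors of toxicity appear as activators.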
# TDP43 rescue – qHTS of TDP-43 Inhibitors; 410,000 compounds, 1.8% hits; TDP-43 expressing yeast growth rescue, BacTiter-Glo, 24 h; Potency, µM (doses to about 46.1 µM), for inactives: top-dose growth rescue (activation), usual class: activators; note: % of control where 0% means no effect; nearly all actives have a fitted effect of over 50% in size
#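 Readout is BacTiter-Glo luminescence of cell growth, so inhibitors register as activators. TDP-43-expressing yeast at OD600=0.02 in galactose medium, after raffinose pregrowth to mid-log, were incubated with compound for 24 hr at 30 deg C.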
# Abeta yeast res – qHTS for compounds that reverse cellular toxicity of Amyloid beta (A-beta) peptide in yeast: Primary Screen; yeast expressing A-beta42, growth rescue, OD600, 48 h; response scale: 0% DMSO, 100% iron-clioquinol control; Potency, µM (top dose mostly 46.1 µM), usual class: activators; 410,000 compounds, 0.063% hits; AID 1347071, 2019; note: nearly all actives have a fitted effect of over 55% in size
#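 Yeast A-beta toxicity model in growth medium with pinned compounds, 48 h at 30 C; growth read as absorbance at 600 nm. Normalized to FeCl3/clioquinol equimolar mix (positive) and DMSO (negative).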
# * marks the source's active call; other numbers are inactive results; i = inactive; ? = inconclusive; · = not tested or not shown; [ ] = dose if it differs, or a comment. The list is not random: actives were taken first. Their share in the collection is about 2.1%. Calls come from the whole dose curve; as a rule, active = well fitted curve in the direction sought with a large enough effect; inconclusive = small, poorly fitted or top-dose-only effect, or another doubt; inactive = no such curve, though single readings can be large; an effect the other way counts as inactive or inconclusive. Potency is the fitted concentration of half-maximal effect.
SMILES,FUS yeast rescue,aSyn rescue,TDP43 rescue,Abeta yeast res
CC(C)Cc1nn2c(=O)cc(COC(=O)c3cccc(NC(=O)c4cccs4)c3)nc2s1,i,·,9%,i
CN1OC[C@@H]2CN(Cc3cc(Cl)cc(Cl)c3)[C@H](c3cccc(Br)c3)C[C@@H]21,i,-9%,35µM*,i
FC(F)(F)c1ccccc1Cc1c(C2CCCCC2)nc2ccc(Br)cn12,i,-39%,?,i
O=C(Nc1ccc(OC(=O)c2ccco2)cc1)c1ccco1,i,-36%,-7%,i
CC1CCN(S(=O)(=O)c2ccc3c(c2)oc(=O)n3CC(=O)NCc2ccc(F)cc2)CC1,i,·,19%,i
O=C(NCc1ccc2c(c1)OCO2)c1cnc2ccccn2c1=O,i,-9%,-10%,i
Cc1ccc(NC(=O)c2cnn(-c3ccc(C)c(C)c3)c2C2CCN(C(=O)OC(C)(C)C)CC2)c(C)c1,i,·,8%,i
CC1CCc2c(C(=O)NCCN3CCOCC3)csc2C1 (stereo not drawn),i,-6%,-20%,i
CCN1CCCCC(NC(=O)c2ccccc2OC)C1=O (stereo not drawn),i,·,·,·
CS(=O)(=O)c1ccccc1C(=O)Nc1ccccc1Cc1ccccc1,i,-3%,0%,i
COc1cccc(C(=O)Nc2cccc(OCc3cc(=O)n4cccc(C)c4n3)c2)c1,i,·,-24%,i
CC1CCCN(C(=O)c2cc3c(Cl)nc4ccccc4c3s2)C1 (stereo not drawn),i,·,20µM*,i
Cc1nc2cc(Cl)ccc2n1-c1ccccc1,i,-2%,13µM*,i
O=C(Nc1cccn(Cc2c(Cl)cccc2Cl)c1=O)C1CC1,i,-15%,?,i
COc1ccc(-c2cccc(NS(=O)(=O)c3cc(C(F)(F)F)ccc3Cl)c2)nn1,i,·,6%,i
CC12CCC(O)CC1=CCC1C2CCC2(C)C1CCC21CCC(=O)O1 (stereo not drawn),·,2%,30%,i
COc1ccc(-c2cccc(NS(=O)(=O)c3cc(C)c(Cl)cc3C)c2)nn1,?,·,18µM*,i
Cc1nn(-c2ccccc2)c(OC(=O)c2cccs2)c1S(=O)(=O)c1ccc([N+](=O)[O-])cc1,40µM*,-2%,-31%,i
Cc1ccc(C)c(Cn2c(-c3cccs3)nc3ccccc32)c1,i,·,20µM*,i
CCN1C(=O)/C(=C\c2nc3ccccc3c(=O)n2CC)c2ccccc21,i,6%,13µM*,i
O=C1CSc2ccc(C(=O)Nc3cccc(S(=O)(=O)Nc4ccc(Br)cc4)c3)cc2N1,7.1µM*,-7%,-14%,i
Cc1cccc(-c2nc3scc(CCNS(=O)(=O)c4ccc(Oc5ccccc5)cc4)n3n2)c1,i,·,22%,i
CC(=O)N1CCN(c2ccc(NC(=O)C(C)Oc3ccc(Cl)cc3Cl)cc2)CC1 (stereo not drawn),?,3%,11µM*,i
O=C(c1ccco1)n1nc(-c2ccccc2)nc1NCc1ccco1,i,2%,4%,i
Cn1c(=O)n(CCc2ccccc2)c(=O)c2c1nc1n2CCCN1CCc1ccccc1,i,1%,13µM*,i
SMILES,FUS yeast rescue,aSyn rescue,TDP43 rescue,Abeta yeast res
O=C1c2[nH]nc(-c3ccccc3O)c2C(c2cccc(Cl)c2)N1Cc1ccco1 (stereo not drawn),?,6%,?,i
N#Cc1ccc(NC(=S)NC(=O)C2CC2)cc1,i,?,13µM*,i
C/C(=N\Nc1cc(C)nc(-c2ccccc2O)n1)c1ccccc1,i,-14%,10µM*,i
C=CC(=O)N1CCC[C@@H](n2nc(-c3ccc(Oc4ccccc4)cc3)c3c(N)ncnc32)C1,·,-16%[92.2 µM],·,·
COc1ccccc1OCC(=O)Nc1ccccc1C(=O)NCc1ccco1,i,1%,3%,i
CCCCN(C)C(=O)c1cc2cc3ccc(OC)cc3nc2o1,i,2%,16µM*,i
Fc1cccc(Nc2ncnc3sccc23)c1,i,-8%,20µM*,i
COC(=O)[C@@]12CCCCC=C1N(CCc1ccc(Cl)cc1)C(=O)[C@H]2CC(=O)NCC1CCCCC1,i,·,·,·
CCOC(=O)c1ccc2c(c1)N(CC(=O)N(C)c1ccccc1)C(=O)c1ccccc1S2,i,2%,23%,i
CC(C)Nc1nc(NC(C)C)nc(SCCOC(=O)Nc2ccc(Cl)cc2Cl)n1,·,-6%,16µM*,i
O=C(NC(=S)Nc1ccc(F)cc1)C1CCCCC1,i,-6%,22%,5µM*
CCCCOC(=O)c1ccc(OC(=O)c2cccnc2)cc1,i,4%,13µM*,i
CCOc1ccc(CCNC(=O)C2CCN(C(=O)c3cc4sccc4n3CC)CC2)cc1OCC,i,·,13%,i
Cc1ccc(S(=O)(=O)N2CCCN(c3nc(-c4cccs4)nc4ccccc34)CC2)cc1,·,-14%,·,·
C[C@H](CO)N1C[C@H](C)[C@@H](CN(C)S(=O)(=O)c2ccccc2)OCc2cn(nn2)CCCC1=O,i,-20%,-13%,i
O=C(/C=C/c1ccc(Cl)cc1)Nc1ccccc1N1CCOCC1,i,0%,14%,i
CCN(C(=O)CCS(=O)(=O)c1cc2[nH]c(=O)c(=O)[nH]c2cc1C)c1ccccc1,i,·,4%,i
CC(=O)N1N=C(c2cccc([N+](=O)[O-])c2)OC1c1ccccc1Cl (stereo not drawn),i,7%,22µM*,i
CC(CNC(=O)CCCn1c(=O)c2cccn2c2ccc(F)cc21)c1ccccc1 (stereo not drawn),?,·,25µM*,i
CSc1ccc(C2=CC(=O)C[C@H](c3ccc(F)cc3)C2)cc1,i,6%,22µM*,i
CCOC(=O)c1cccc(NS(=O)(=O)c2c(C)nc3sc(C)cn3c2=O)c1,i,·,11%,i
Cc1ccc(CNc2ncnc3c2nc2n3CCCC2)cc1,i,·,2%,i
Cc1ccc(NC(=O)N2CCN(c3nnc(C)c4c(C)n(-c5ccccc5)nc34)CC2)cc1Cl,i,·,20%,i
CC(C)(C)S(=O)N1Cc2cc(C(=O)NCc3ccc4c(c3)OCO4)nc(-c3cccc(-c4cc5ccccc5o4)c3)c2[C@@H]1CCO (stereo partly drawn),28µM*,-18%,-10%,i
O=C1CCCc2c1[nH]c1ccccc21,i,0%,21%,i
SMILES,FUS yeast rescue,aSyn rescue,TDP43 rescue,Abeta yeast res
CCc1nn(CCCC(=O)NC2CCCCC2C)c(=O)c2cc3occc3n12 (stereo not drawn),i,4%,22µM*,i
COc1ccc(-n2c(=O)c3c(c4cc(OC)ccc4n3C)n(Cc3ccc(F)cc3Cl)c2=O)cc1,i,·,-16%,i
CC(C)(C)n1nnnc1C(c1cccnc1)N1CCN(c2ccccn2)CC1 (stereo not drawn),i,10%,-5%,i
CN(c1ccccc1)c1nc(C#N)nc(N2CCOCC2)n1,·,-1%,·,·
COC(=O)c1cc(NC(=O)CC2C(=O)OCCN2Cc2ccccc2)cc(C(=O)OC)c1 (stereo not drawn),i,·,?,i
CC(=O)c1cccc(NC(=O)c2nc(-c3ccc(C)cc3)n3c2CCCCC3)c1,?,2%,20µM*,i
